Assay [1] in a line: small molecules captured by biotinylated probe aFSTL3 – biochemical, small-molecule microarray, fluorescence 635/667, stem cell growth factor project, primary screen (AID 1064).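 Further: measures binding of the biotinylated anti-FSTL3 antibody to printed compounds.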 The settings on record: higher = more signal.
Assay [2] in a line: binders from COS7 lysate, DM2A8 probe, primary screen, torsin A project, cell lysate, small-molecule microarray, fluorescence 635/667 (AID 1065). The following applies: higher = more signal, COS7 lysate expressing mutant human TOR1A.
A short description of assay [3]: small molecules captured by biotinylated probe aFGF2 – biochemical, small-molecule microarray, fluorescence 635/667, stem cell growth factor project, primary screen (AID 1067).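 Further: measures binding of biotinylated aFGF2 protein to printed compounds on slides; z-score merges feature fluorescence and signal-to-noise across triplicate slides.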 The following applies: higher = more signal.
The nature of assay [4]: small molecules captured by biotinylated probe aFGF10 – biochemical, small-molecule microarray, fluorescence 635/667, stem cell growth factor project, primary screen (AID 1071).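 Further: score merges 667 nm spot intensity and signal to noise from triplicate slides.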 The following applies: higher = more signal.
For assay [5], the target named is Neurogenic locus notch homolog protein 2 (Homo sapiens) (UniProt Q04721). Kind of assay: small molecules binding Notch2 protein – biochemical, small-molecule microarray, 635 nm fluorescence, stem cell growth factors, primary screen (AID 1073). The settings on record: higher = more signal.
Neurogenic locus notch homolog protein 2 (Homo sapiens), sequence (Q04721 whole entry, looked up, canonical isoform): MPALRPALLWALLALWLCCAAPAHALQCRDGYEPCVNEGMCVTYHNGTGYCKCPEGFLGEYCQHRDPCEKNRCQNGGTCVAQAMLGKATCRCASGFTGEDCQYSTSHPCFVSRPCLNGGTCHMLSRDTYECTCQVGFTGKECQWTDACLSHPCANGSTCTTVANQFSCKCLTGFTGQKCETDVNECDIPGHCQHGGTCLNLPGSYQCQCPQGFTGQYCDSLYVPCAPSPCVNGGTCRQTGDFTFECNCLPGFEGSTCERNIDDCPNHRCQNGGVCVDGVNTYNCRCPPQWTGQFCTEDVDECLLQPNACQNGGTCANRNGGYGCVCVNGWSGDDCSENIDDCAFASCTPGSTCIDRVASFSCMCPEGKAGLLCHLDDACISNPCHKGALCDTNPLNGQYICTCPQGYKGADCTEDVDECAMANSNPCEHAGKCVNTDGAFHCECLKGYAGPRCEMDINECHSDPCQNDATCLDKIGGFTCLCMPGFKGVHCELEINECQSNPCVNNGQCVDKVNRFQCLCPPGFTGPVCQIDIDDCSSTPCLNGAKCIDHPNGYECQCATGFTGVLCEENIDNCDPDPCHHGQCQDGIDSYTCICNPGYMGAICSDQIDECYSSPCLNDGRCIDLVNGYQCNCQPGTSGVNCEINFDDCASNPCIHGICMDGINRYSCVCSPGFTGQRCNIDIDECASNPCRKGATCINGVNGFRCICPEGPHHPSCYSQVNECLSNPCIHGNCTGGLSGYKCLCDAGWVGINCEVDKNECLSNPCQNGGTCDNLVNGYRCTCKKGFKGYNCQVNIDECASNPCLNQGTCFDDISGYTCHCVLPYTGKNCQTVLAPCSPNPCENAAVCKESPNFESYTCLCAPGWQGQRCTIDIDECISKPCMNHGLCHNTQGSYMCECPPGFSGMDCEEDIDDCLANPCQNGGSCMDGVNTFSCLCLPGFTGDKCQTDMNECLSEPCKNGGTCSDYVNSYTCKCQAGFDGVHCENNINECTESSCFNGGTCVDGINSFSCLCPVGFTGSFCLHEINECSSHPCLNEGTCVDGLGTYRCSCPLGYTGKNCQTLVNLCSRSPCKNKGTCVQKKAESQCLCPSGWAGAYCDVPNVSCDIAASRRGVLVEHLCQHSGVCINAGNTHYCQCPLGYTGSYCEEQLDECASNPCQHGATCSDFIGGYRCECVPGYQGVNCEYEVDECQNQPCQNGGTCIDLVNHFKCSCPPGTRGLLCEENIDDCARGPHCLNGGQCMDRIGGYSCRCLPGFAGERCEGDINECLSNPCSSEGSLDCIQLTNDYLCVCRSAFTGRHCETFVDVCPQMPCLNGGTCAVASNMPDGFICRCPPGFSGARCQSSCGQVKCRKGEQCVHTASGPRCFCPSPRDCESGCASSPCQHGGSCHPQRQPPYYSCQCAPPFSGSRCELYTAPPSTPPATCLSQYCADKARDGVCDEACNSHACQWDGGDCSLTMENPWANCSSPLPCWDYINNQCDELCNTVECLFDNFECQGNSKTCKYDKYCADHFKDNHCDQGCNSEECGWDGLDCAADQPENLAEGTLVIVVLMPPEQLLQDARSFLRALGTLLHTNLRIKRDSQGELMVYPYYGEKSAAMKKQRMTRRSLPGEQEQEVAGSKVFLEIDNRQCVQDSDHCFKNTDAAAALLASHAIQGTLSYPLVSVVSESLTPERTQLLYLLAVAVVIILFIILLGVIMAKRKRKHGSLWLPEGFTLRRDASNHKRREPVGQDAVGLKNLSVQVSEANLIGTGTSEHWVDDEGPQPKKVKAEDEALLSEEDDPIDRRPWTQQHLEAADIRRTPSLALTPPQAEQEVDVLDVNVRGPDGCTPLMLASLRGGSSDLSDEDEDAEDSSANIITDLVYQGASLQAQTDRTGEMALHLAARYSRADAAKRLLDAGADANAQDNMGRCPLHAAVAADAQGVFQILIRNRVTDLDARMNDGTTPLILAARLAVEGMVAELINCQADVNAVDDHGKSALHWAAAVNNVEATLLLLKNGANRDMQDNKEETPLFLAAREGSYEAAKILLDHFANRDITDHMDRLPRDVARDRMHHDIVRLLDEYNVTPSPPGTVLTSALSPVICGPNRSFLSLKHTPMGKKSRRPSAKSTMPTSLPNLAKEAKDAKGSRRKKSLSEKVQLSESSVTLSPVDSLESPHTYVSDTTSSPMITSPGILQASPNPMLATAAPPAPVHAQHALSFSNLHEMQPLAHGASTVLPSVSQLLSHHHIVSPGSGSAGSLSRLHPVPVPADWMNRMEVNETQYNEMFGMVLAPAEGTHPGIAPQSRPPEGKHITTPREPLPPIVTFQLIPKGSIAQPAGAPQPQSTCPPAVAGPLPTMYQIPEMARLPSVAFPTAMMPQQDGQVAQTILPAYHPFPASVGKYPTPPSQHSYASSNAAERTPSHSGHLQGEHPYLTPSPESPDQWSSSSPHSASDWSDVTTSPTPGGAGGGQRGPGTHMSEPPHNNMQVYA
The target in assay [6] is Pro-neuregulin-1, membrane-bound isoform (Homo sapiens) (UniProt Q02297). Briefly: small molecules binding neuregulin-1 protein – biochemical, small-molecule microarray, fluorescence 635/667, psychiatric disease protein project, primary screen (AID 1075).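 Further: score combines 667 nm spot fluorescence with signal to noise.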 The settings on record: NRG1 binding, 635 nm fluorescence, higher = more signal.
Pro-neuregulin-1, membrane-bound isoform (Homo sapiens), sequence (Q02297 whole entry, looked up, the tested form may be a part, canonical isoform): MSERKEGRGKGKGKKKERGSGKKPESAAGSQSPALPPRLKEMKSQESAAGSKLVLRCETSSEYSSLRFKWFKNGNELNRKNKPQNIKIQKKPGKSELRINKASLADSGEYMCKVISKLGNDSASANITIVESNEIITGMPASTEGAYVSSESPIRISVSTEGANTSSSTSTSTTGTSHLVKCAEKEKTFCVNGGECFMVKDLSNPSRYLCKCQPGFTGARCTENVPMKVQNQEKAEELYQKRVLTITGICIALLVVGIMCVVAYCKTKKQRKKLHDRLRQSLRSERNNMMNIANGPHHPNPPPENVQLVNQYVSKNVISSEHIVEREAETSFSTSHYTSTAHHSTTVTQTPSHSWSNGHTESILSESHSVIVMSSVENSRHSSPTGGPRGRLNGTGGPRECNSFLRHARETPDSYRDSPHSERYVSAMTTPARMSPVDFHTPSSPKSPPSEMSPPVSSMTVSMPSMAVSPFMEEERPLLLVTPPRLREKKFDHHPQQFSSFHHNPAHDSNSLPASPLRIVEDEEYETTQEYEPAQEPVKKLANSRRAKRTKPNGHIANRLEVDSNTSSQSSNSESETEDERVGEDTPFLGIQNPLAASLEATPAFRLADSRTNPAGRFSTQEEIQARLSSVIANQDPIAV
Assay [7] deals with Neuregulin-1 EGF-like domain. Briefly: small molecules binding NRG1 EGF domain – biochemical, small-molecule microarray, 635 nm fluorescence, primary screen (AID 1081).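 Further: binding of the protein to compounds printed on small-molecule microarray slides.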 The settings on record: higher = more signal.
Assay [8] can be described thus: FRG1 expression reporter modulators in myotubes – cell-based, C2C12 myotubes, firefly/Renilla luciferase, luminescence, FRG1 inhibition for FSHD, primary screen (AID 1084). The settings on record: FRG1 promoter luciferase, higher = more signal, called active from +8 up or from −8 down.
Assay [9] in a line: small molecules captured by biotinylated probe aFST – biochemical, small-molecule microarray, fluorescence 635/667, stem cell growth factor project, primary screen (AID 1086).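 Further: score merges 667 nm fluorescence with signal-to-noise of each printed compound spot.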 The settings on record: higher = more signal.
Assay [10] can be described thus: binders of probe aHhip on microarray, primary screen, stem cell growth factor project, biochemical, small-molecule microarray, fluorescence 635/667 (AID 1087).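 Further: score merges spot fluorescence at 667nm with spot signal to noise ratio.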 The settings on record: higher = more signal.
In assay [11] the test system is PRMT1 (protein arginine N-methyltransferase 1). Briefly: small molecules binding arginine methyltransferase PRMT1 – biochemical, small-molecule microarray, 635 nm fluorescence, primary screen (AID 1088).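 Further: binding of Prmt1 protein to compounds spotted on small-molecule microarray slides.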 The following applies: higher = more signal.
Assay [12] can be described thus: growth effects on S. cerevisiae YJM789 – YJM789 clinical isolate, OD600, 24 h, basal, primary screen (AID 1089).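 Further: growth of clinical yeast isolate S. cerevisiae YJM 789 seeded 1000 cells per well; test concentration not given here.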 The settings on record: higher = more signal, called active from +8 up or from −8 down.
Assay [13] is described as follows: S. pombe growth modifiers, basal conditions – strain 972, OD600, 24 h, no modulator, primary screen (AID 1090).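 Further: basal condition with compound alone and no growth modifier present; test concentration not given here.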 The settings on record: S. pombe 972 growth, higher = more signal, called active from +8 up or from −8 down.
Assay [14] is described as follows: budding yeast growth modifiers under rapamycin – strain BY4716, OD600, 96 h, primary screen (AID 1091). Further: test concentration not given here. The following applies: S. cerevisiae BY4716 + rapamycin, higher = more signal, called active from +8 up or from −8 down.
The target of assay [15] is Torsin-1A-interacting protein 2 (Homo sapiens) (UniProt Q8NFQ8). Briefly: small molecules binding lysate-expressed LULL1 – cell lysate, human LULL1 lysate, 635/667 nm fluorescence, primary screen (AID 1092).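 Further: probe is lysate of COS7 cells overexpressing human LULL1; score merges per-feature 667 nm fluorescence with signal-to-noise.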 The following applies: small-molecule microarray, hLULL1 lysate binding, 635 nm fluorescence; higher = more signal.
Torsin-1A-interacting protein 2 (Homo sapiens), sequence (Q8NFQ8 whole entry, looked up): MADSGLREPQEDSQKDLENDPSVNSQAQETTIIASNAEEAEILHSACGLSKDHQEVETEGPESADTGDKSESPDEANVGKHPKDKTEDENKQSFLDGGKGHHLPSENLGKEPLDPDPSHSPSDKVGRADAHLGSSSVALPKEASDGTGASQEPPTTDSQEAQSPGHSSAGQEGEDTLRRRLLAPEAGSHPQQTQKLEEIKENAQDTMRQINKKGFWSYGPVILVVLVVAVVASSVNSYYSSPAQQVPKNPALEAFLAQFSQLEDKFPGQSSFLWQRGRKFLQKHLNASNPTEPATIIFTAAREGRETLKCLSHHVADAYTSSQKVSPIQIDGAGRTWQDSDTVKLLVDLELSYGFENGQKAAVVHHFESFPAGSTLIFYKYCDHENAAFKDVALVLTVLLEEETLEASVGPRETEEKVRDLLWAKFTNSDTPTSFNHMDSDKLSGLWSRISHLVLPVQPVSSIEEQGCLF
Assay [16] is described as follows: optical density change of DRC41 E. coli – strain DRC41, OD650, 24 h, E. coli filamentation project, primary screen (AID 1093).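 Further: MC1000 strain lacking acrAB efflux and sulA so SOS filamentation is blocked; test concentration not given here.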 The following applies: E. coli DRC41 growth, higher = more signal, called active from +8 up or from −8 down.
A short description of assay [17]: probe aLefty2 binding to arrayed compounds – biochemical, biotinylated probe, 635/667 nm fluorescence, primary screen (AID 1094).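 Further: score merges spot fluorescence near 667 nm with spot signal-to-noise ratio.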 The following applies: small-molecule microarray, higher = more signal.
The test system of assay [18] is Noggin (protein binding on small-molecule microarray). Briefly: small molecules binding Noggin protein – biochemical, 635/667 nm fluorescence, primary screen (AID 1095).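 Further: score merges 667 nm feature fluorescence with signal to noise over triplicate slides.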 The settings on record: 635 nm fluorescence, higher = more signal.
The target in assay [19] is Neurogenic locus notch homolog protein 3 (Homo sapiens) (UniProt Q9UM47). Kind of assay: small molecules binding NOTCH3 protein – biochemical, 635/667 nm fluorescence, primary screen (AID 1096). The settings on record: small-molecule microarray, 635 nm fluorescence, higher = more signal.
The nature of assay [20]: probe aEGFR binding to arrayed compounds – biochemical, biotinylated probe, 635/667 nm fluorescence, primary screen (AID 1097).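 Further: probe is a biotinylated anti-EGFR antibody binding compounds printed on slides; score combines fluorescence near 667 nm and signal to noise of each spot.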 The settings on record: small-molecule microarray, higher = more signal.

Calls of active or inactive are those of the source.

`CCOC(=O)[C@H](Cc1ccccc1)NC(=O)CCC1CC(OC(=O)NCc2cccc3ccccc23)CC2(CCCC(COC(=O)NCCc3ccccc3OC)O2)O1` (stereo not given in full): the composite z-score was -0.568 in assay [1]; 0.0631 in assay [2]; -0.0538 in assay [3]; 0.586 in assay [4]; 0.967 in assay [5]; 0.341 in [6]. Besides, the composite z-score is 1.02 in [7]; 0.327 in assay [9]; 0.0623 in assay [10]; 1.4 in assay [11]; 1.95 in [15]; 0.0108 in [17]. Besides, the composite z-score in assay [18] is 0.591; in assay [19], 0.819; in assay [20] it was -0.0396. Further, the z-score is 1.37 (inactive) in assay [8]; 0.105 (inactive) in [12]; 0.503 (inactive) in assay [13]; 0.296 (inactive) in [14]; -0.164 (inactive) in assay [16].
Regarding `COc1ccc(O[C@H]2C=C[C@@H](c3ccccc3)O[C@@H]2CO)cc1`, the composite z-score was -0.176 in assay [1]; -0.15 in [2]; -0.121 in assay [3]; 0.291 in assay [4]; -0.359 in [5]; -0.224 in assay [6]. Moreover, the composite z-score was -0.134 in [7]; -0.221 in [9]; 0.0458 in [10]; 0.018 in [11]; 0.0141 in assay [15]; -0.0603 in [17]. The composite z-score was 0.14 in assay [18], 0.0607 in assay [19] and -0.0146 in assay [20]. In addition, the z-score in assay [8] was 0.403 (inactive); in assay [12], 0.711 (inactive); in assay [13] it was -1.27 (inactive); in assay [14] it was -1.02 (inactive); in assay [16] it was 0.299 (inactive).
As for `CCOC(=O)NN=C1C[C@@H](O)[C@@H](O)[C@@H]2[C@@H]3C(=O)N(c4ccc(F)cc4F)C(=O)[C@@H]3CC[C@H]12`, the composite z-score was -0.496 in assay [1]; 0.364 in [2]; -0.0131 in assay [3]; 0.202 in [4]; 0.501 in assay [5]; -0.0227 in assay [6]. Moreover, the composite z-score in assay [7] is 0.158; in assay [9] it was 0.411; in [10] it was -0.137; in [11] it was -0.334; in assay [15], -0.35; in assay [17], -0.185. Moreover, the figures for the composite z-score in [18], in assay [19] and in [20] were 0.555, 0.625 and 0.021, respectively. The z-score in [8] is 0.816 (inactive); in [12], -0.01 (inactive); in assay [13], -0.816 (inactive); in [14], -0.155 (inactive); in assay [16], 0.786 (inactive).
On to `CO[C@H]1COC(=O)CCC[C@H](C)[C@H](OC)COC(=O)CC=C[C@@H]1C`, for which the composite z-score in [1] was -0.535; in [2], 1.95; in assay [3] it was -0.142; in [4] it was -0.692; in [5], -0.497; in assay [6], -0.441. For the same compound, the composite z-score in assay [7] is -0.291; in assay [9], -0.168; in [10] it was 0.0922; in assay [11], 1.12; in [15], -1.88; in assay [17] it was -0.0113. Also, the composite z-score in [18] is 1.13; in assay [19], -0.398; in [20], 0.0278. For the same compound, the z-score in assay [8] is -0.948 (inactive); in assay [12] it was -1.3 (inactive); in assay [13], -0.654 (inactive); in assay [14] it was -1.59 (inactive); in assay [16], -0.0243 (inactive).
With `COC(=O)[C@H](CCSC)NC(=O)CC=C[C@@H](C)CO`, the composite z-score is -0.738 in assay [1]; 2.66 in [2]; -0.123 in assay [3]; 0.708 in assay [4]; 0.175 in assay [5]; -0.399 in [6]. For the same compound, the composite z-score in [7] was 0.818; in [9] it was 0.325; in assay [10], 0.484; in assay [11] it was 1.53; in assay [15], 1.3; in assay [17] it was -0.0944. In addition, the values for the composite z-score in [18], in [19] and in assay [20] were 1.54, 0.703 and 0.493, respectively. In addition, the z-score in assay [8] was -0.202 (inactive); in assay [12] it was 0.0662 (inactive); in [13] it was 0.319 (inactive); in assay [14], 0.451 (inactive); in [16] it was 0.612 (inactive).
`CCOC(=O)CCN1C(=O)[C@H]2[C@H]3[C@H](O)[C@H](O)CC(=NOCC=C(C)CCC=C(C)C)[C@H]3CC[C@H]2C1=O`: the composite z-score in assay [1] is -0.137; in assay [2], 0.757; in assay [3] it was -0.0734; in assay [4], -0.274; in assay [5], 0.762; in assay [6], -0.601. The composite z-score is -1.74 in assay [7]; 0.752 in [9]; 0.0722 in assay [10]; 0.467 in assay [11]; 0.0139 in assay [15]; 0.287 in assay [17]. The composite z-score was determined as 0.386 in assay [18], 0.089 in [19] and 0.106 in assay [20]. Also, the z-score in assay [8] was -0.815 (inactive); in assay [12], 0.273 (inactive); in [13], -0.215 (inactive); in assay [14], -0.188 (inactive); in [16], 0.857 (inactive).

Source of the values: PubChem BioAssay.
